In PubChem BioAssay (EPA / NIEHS) one finds outcome and AC50 data, which are given here for 40 molecules.

Active and inactive are the calls of the source. How the source made its calls: active means hit-call score of the fitted dose curve at least 0.9, where 1 is the maximum; inactive means score below 0.9.

Read-out in this assay: Macrophage colony-stimulating factor (MCSF), CSF1 (gene 1435)
As to the kind of experiment: BSK_LPS_MCSF: BioMAP Diversity Plus: LPS Assay for Macrophage colony-stimulating factor (MCSF) Biomarker Activity (AID 2283083). Particulars: primary human HUVEC with PBMC; actives raise or lower the signal. The procedure: BSK_LPS is a cell-based, multiplexed-readout assay that uses umbilical vein endothelium and peripheral blood mononuclear cells, a human vascular primary cell co-culture, with measurements taken at 24 hours after chemical dosing in a 96-well plate.BSK_LPS_MCSF is an assay component measured in the BSK_LPS assay. It measures M-CSF antibody related to regulation of gene expression using ELISA technology.Data from the assay component BSK_LPS_MCSF was analyzed into 1 assay endpoint. This assay endpoint, BSK_LPS_MCSF, was analyzed with bidirectional fitting relative to DMSO as the negative control and baseline of activity. Using a type of binding reporter, gain or loss-of-signal activity can be used to understand changes in the signaling as they relate to the gene CSF1. Furthermore, this assay endpoint can be referred to as a primary readout, because this assay has produced multiple assay endpoints where this one serves a signaling function. To generalize the intended target to other relatable targets, this assay endpoint is annotated to the cytokine intended target family, where the subfamily is colony stimulating factor.
The levels of cell surface (or secreted, indicated by the prefix "s") biomarker endpoints were measured by ELISA. Overt cytotoxicity to cells in confluent adherent cultures (all systems other than the BT system) was assessed by measuring total protein levels using sulforhodamine B (SRB) staining in parallel cultures at the time of biomarker measurements, indicated as SRB endpoints. For proliferation assays for adherent cell types, individual cell types are cultured at sub-confluence and relative cell numbers quantified by SRB staining at time points optimized for each system (48 h: 3C and CASM3C systems; 72 h: BT and HDF3CGF systems; 96 h: SAg system). SRB was performed by staining cells with 0.1% SRB after fixation with 10% TCA and reading wells at 560 nm.Viability and proliferation of PBMC (T cells) was quantified by Alamar Blue reduction for the SAg and BT systems. For PBMC viability (referred to as PBMC Cytotoxicity within the assay endpoint names), cells were plated (75,000/well in a 96-well plate) and then chemical samples added for 1 h before addition of activators, SEB and TSST-1 (20 ng/mL final concentration each). Cells were incubated for 90 h. Then, Alamar Blue (20 uL/well) (Invitrogen, Cat DAL1100) was added for 6 h, and the plates were read with a fluorescence microplate reader at 546/580 nm (excitation/emission). For PBMC proliferation, cells were plated and activated as above but incubated for only 16 h prior to addition of Alamar Blue. Plates were read after 6 h.
`Cc1ccc(C)c(O)c1C`: the result was inactive.

In the case of `CCCCCCOCCO`, the result was inactive.

As to `CNCc1cc(F)ccc1Oc1ccc(Cl)c(Cl)c1`, the result was inactive.

For orientation: AC50 means the midpoint of the concentration-response curve, whichever way the signal moves. On to `Nc1ccccc1N`, for which the AC50 was 3.97 µM (active).

In the case of `Cc1nc(-c2ccc3c(c2)CCN(CCC2CCC(NC(=O)/C=C/c4ccc(F)cc4)CC2)CC3)no1` (stereo not given), the AC50 is 9.3 µM (active).

Consider `CC=Cc1ccc(O)c(OC)c1`, for which the outcome was inactive.

On to `CCCCOC(=O)CCCCCCCCC(=O)OCCCC`, for which the outcome was inactive.

In the case of `COCCOCCOC`, the outcome was inactive.

On to `CCCCc1ccc2c(n1)[C@@H](c1ccc(OC)cc1C[C@H](C)C(=O)O)[C@H](C(=O)O)[C@H]2c1ccc2c(c1)OCO2`, for which the outcome was inactive.

For `C[C@]12C=CC(=O)C=C1CC[C@@H]1[C@@H]2C(=O)C[C@@]2(C)[C@H]1CC[C@]2(O)C(=O)CO`, the outcome was inactive.

For `CCCCCCCCCCO`, the result was inactive.

On to `CC(C)(C)c1cc(O)c(C(C)(C)C)cc1O`, for which the result was inactive.

As to `CC(=O)OC/C=C(\C)CCC=C(C)C`, the outcome was inactive.

Turning to `COc1ccc(C)cc1N`, the outcome was inactive.

As for `COCCOC[C@H](CC1(C(=O)NC2CCC(C(=O)O)CC2)CCCC1)C(=O)Oc1ccc2c(c1)CCC2` (stereo not given in full), the outcome was inactive.

Turning to `COC(=O)c1ccc(O)cc1`, the result was inactive.

Regarding `CCCCCCCC=O`, the outcome was inactive.

For the molecule `CN1CCN(Cc2cc(-c3ccc4[nH]c(=O)oc4c3)co2)[C@@H](c2ccc(F)cc2)C1`, the result was inactive.

Turning to `Cc1nc(C)nc(N2C[C@@H](C)N(c3ccnc([C@@H](C)O)n3)[C@@H](C)C2)n1`, the result was inactive.

Regarding `Nc1ccc2c(c1)C(=O)c1ccccc1C2=O`, the result was inactive.

With `Cc1cc(=O)[nH]c(=S)[nH]1`, the outcome was inactive.

For the molecule `c1cc(-c2ccncc2)ccn1`, the outcome was inactive.

For `Cc1ccc(N(C)C)cc1`, the outcome was inactive.

Consider `CC(=O)OCCOCCOCCOC(C)=O`, for which the outcome was inactive.

On to `CCCCCCC(=O)OCC`, for which the result was inactive.

Take `NS(=O)(=O)c1cc2c(cc1Cl)NCNS2(=O)=O`: the outcome was inactive.

For the molecule `CCOc1ccc2c(c1)C(C)=CC(C)(C)N2`, the outcome was inactive.

As for `Cc1ccccc1Cl`, the outcome was inactive.

For `OC[C@@H](O)[C@@H](O)[C@H](O)[C@H](O)CO`, the outcome was inactive.

For `CNC(=O)[C@H]1O[C@@H](n2cnc3c(NCc4cc(Cl)ccc4OCc4cc(C)no4)ncnc32)[C@H](O)[C@@H]1N`, the outcome was inactive.

On to `COc1cc(-c2nc(NC(=O)c3cc4cc(C)cc(C)c4n3CC(=O)O)sc2CCC2CCCCC2)c(OC)cc1Cl`, for which the AC50 is 4.31 µM (active).

Take `CC(=O)C(C)=CC1C(C)=CCCC1(C)C` (stereo not given): the result was inactive.

`CCNc1cccc(C)c1`: the result was inactive.

For the molecule `CCCCCCCCCCCC(=O)OC`, the outcome was inactive.

As for `NCC1(Cc2noc(=O)[nH]2)CCCCC1`, the result was inactive.

Turning to `CCCCCCCCCCC`, the outcome was inactive.

As for `Oc1ccc2ccccc2c1N=Nc1ccccc1`, the outcome was inactive.

`CC1(C)CC(N=C=O)CC(C)(CN=C=O)C1` (stereo not given): the result was inactive.

Regarding `CCCc1cc(=O)[nH]c(=S)[nH]1`, the outcome was inactive.

Take `CC(=O)Oc1ccccc1C(=O)O`: the result was inactive.
